Reference: PubChem BioAssay AID1445 (SRMLSC, 2008)
In all, about 220,000 compounds went through this assay and about 910 (0.41%) were called active. For the sample, actives were picked, then their nearest neighbours and some compounds at random. Potency and affinity values are given separately. A number with no mark means an inactive call.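 How the source made its calls: active means primary inhibition above the hit cutoff, then over 50% inhibition at one or more dose response concentrations (cut at about 23% in these data, passing the limit was not always enough); inconclusive means conflicting primary data, or primary hits not chosen for dose response; inactive means low primary inhibition, or under 50% at every dose.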

target: Aminopeptidase N (Plasmodium falciparum (isolate 3D7)) (UniProt O96935); assay: malaria alanyl aminopeptidase activity blockers – biochemical, fluorogenic H-Leu-NHMec substrate, 1536-well (AID 1445); details: recombinant M1AAP, H-Leu-NHMec fluorogenic kinetic assay; at 30 µM, hits give high values unless noted;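 further: plate controls were DMSO full reaction for no effect and no enzyme background for full effect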
Sequence (O96935 whole entry, looked up): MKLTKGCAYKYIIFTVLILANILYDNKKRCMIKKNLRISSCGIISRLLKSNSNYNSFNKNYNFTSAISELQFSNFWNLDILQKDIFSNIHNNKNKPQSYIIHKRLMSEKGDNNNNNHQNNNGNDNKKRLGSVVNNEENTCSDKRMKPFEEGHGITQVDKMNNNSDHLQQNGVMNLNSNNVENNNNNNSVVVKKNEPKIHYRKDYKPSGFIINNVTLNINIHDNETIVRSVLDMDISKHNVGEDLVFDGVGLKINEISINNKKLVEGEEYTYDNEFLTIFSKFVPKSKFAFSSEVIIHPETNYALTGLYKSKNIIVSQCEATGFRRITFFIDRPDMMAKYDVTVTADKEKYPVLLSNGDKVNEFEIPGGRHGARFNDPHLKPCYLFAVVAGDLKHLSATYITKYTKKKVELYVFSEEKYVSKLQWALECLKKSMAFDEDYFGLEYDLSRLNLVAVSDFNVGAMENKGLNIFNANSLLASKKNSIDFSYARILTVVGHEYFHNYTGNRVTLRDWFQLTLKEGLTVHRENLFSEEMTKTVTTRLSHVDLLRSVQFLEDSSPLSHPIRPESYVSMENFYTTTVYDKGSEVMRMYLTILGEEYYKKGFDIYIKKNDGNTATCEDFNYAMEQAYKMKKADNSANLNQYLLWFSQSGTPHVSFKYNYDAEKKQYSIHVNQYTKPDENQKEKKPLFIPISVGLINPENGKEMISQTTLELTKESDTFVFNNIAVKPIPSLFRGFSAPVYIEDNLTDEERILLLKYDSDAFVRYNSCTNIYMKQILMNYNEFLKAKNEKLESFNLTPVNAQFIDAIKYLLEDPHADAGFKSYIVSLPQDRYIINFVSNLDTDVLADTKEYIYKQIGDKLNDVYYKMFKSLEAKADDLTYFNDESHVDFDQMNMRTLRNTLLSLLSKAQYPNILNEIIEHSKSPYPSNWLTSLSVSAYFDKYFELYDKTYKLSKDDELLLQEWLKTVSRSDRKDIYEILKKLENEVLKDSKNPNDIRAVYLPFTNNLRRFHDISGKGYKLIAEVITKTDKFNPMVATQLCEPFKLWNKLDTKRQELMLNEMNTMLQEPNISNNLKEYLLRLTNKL

Point of comparison: `Cc1ccc(C(=O)NC(=S)Nc2ccc(CN3CCCCC3)cc2)c(C)c1`, inhibition 5.24%. Against it:
- COC(=O)Nc1ccc(S(=O)(=O)N2CCCC(C(=O)Nc3cccnc3)C2)cc1 (stereo not given) — lower, -1.96%
- CCN(CC)CCN(C(=O)c1ccc(S(=O)(=O)N2CCCCC2)cc1)c1nc2cc3c(cc2s1)OCO3 — lower, -2.92%
- O=C(NN1CCOCC1)c1sc2cccc(F)c2c1Cl — lower, 4.71%
- O=C1c2ccccc2C(=O)N1c1nc2nccc(-c3ccccc3)n2n1 — lower, -0.09%
- Cc1cc(NC(=O)c2cncc(Br)c2)n(-c2ccccn2)n1 — lower, 1.7%
- CCc1nnc(NS(=O)(=O)c2ccc(NC(=S)NC(=O)c3ccccc3)cc2)s1 — higher, 13.4%
- CCc1nnc(NS(=O)(=O)c2ccc(NC(=S)NC(=O)/C=C/c3ccccc3)cc2)s1 — higher, 13.3%
- CCc1nnc(NS(=O)(=O)c2ccc(NC(=S)NC(=O)/C=C/c3ccc(C(C)C)cc3)cc2)s1 — higher, 19.8%
- CCc1nnc(NS(=O)(=O)c2ccc(NC(=S)NC(=O)/C=C/c3ccc(OC)cc3)cc2)s1 — lower, 2.25%
- CCc1nnc(NS(=O)(=O)c2ccc(NC(=O)/C=C/c3ccc(F)cc3)cc2)s1 — lower, 3.37%
- COc1cc(NS(=O)(=O)c2ccc(NC(=S)NC(=O)C(C)(C)C)cc2)nc(OC)n1 — lower, 4.8%
- CCc1nnc(NS(=O)(=O)c2ccc(NC(=S)NC(=O)c3ccncc3)cc2)s1 — lower, 4.45%
- COc1cc(NS(=O)(=O)c2ccc(NC(=S)NC(=O)c3ccco3)cc2)nc(OC)n1 — higher, 16.3%
- O=C1NCCCC1C(=O)N/N=C/c1ccccc1O (stereo not given) — higher, 9.72%
- O=C(Cc1nn[nH]n1)NCc1ccccc1Cl — lower, 1.85%
- CC1(C)CC(CCC(=O)NC(=S)Nc2ccccc2Cl)C(=O)O1 (stereo not given) — higher, 8.14%
- Cc1ccc(OCC(=O)Nc2ccccc2-c2ccccc2NC(=O)COc2ccc(C)cc2)cc1 — lower, 3.53%
- N#Cc1cc(C(=O)c2cc(F)ccc2O)cn(Cc2ccccc2)c1=O — higher, 7.68%
- CC(=O)N1CCN(c2ccc(Oc3nnnn3-c3ccccc3)cc2)CC1 — lower, 2.19%
- O=C(Cc1cccs1)N/N=C/C=C/c1ccccc1[N+](=O)[O-] — lower, 2.54%
- CCc1nnc(NS(=O)(=O)c2ccc(NC(=S)NC(=O)c3ccc(F)cc3)cc2)s1 — higher, 22.7%
- CCc1nnc(NS(=O)(=O)c2ccc(NC(=S)NC(=O)c3ccc(Br)cc3)cc2)s1 — higher, 21.6%
- COc1ccc(C(=O)/C=C/Nc2cccc(O)c2)cc1 — lower, -6.48%
- Cn1nc(C(F)(F)F)c2cc(C(=O)Nc3ccc(F)c(Cl)c3)sc21 — higher, 8.67%
- O=C(CNC(=O)c1ccc(F)cc1)N/N=C/c1cc(Br)ccc1OCc1ccccc1 — lower, 0.24%
- O=C(N/N=C/c1ccco1)c1cccc(N2CCCC2=O)c1 — lower, 2.43%
- O=C(CNC(=O)c1cccc(Br)c1)N/N=C/c1cc(Br)cc(Br)c1O — lower, 0.13%
- COc1ccccc1/C=C/C(=O)NCC(=O)N/N=C/c1cc(Br)ccc1OC — higher, 22.4%
- CN(C)c1ccc(/C=N/NC(=O)c2cccc(N3CCCC3=O)c2)cc1 — lower, 4.11%
- COc1ccccc1/C=N/NC(=O)c1sc(C)nc1C — lower, 5.02%
- O=C(CNC(=O)c1ccncc1)N/N=C/c1cc(Br)ccc1OCc1ccccc1 — lower, 5.07%
- COc1ccc(/C=N/NC(=O)c2sc(C)nc2C)cc1 — higher, 9.79%
- CCOC(=O)CSc1nc2cc(C(=O)NCc3ccco3)ccc2c(=O)n1-c1ccc(F)cc1 — lower, 4.72%
- O=C(CCCCn1c(=O)[nH]c2ccccc2c1=O)NCCc1c[nH]c2ccccc12 — lower, 3.37%
- O=C(OCc1cc([N+](=O)[O-])cc2c1OCOC2)c1ccc2ccccc2n1 — lower, -2.61%
- Cc1cccc(NC(=O)CC2SC(=O)N(c3ccccc3)C2=O)c1 (stereo not given) — lower, 0.32%
- C=C1C(C(=O)Nc2cccc(OC)c2)C1C(=O)Nc1cccc(OC)c1 (stereo not given) — lower, 4.96%
- CCn1c(O)c(/C=N/N=C2CCCCC2)c2cc(C3=NNC(=O)CC3)ccc21 — lower, 4.81%
- CCOC(=O)c1sc2nccc(N(C)C)c2c1N=CN(C)C — higher, 6.88%
- COc1ccc(OC)c(CN2CCC(C(=O)N(C)CCc3ccc(OC)c(OC)c3)CC2)c1 — higher, 6.02%
- COc1cccc(/C=N/NC(=O)CN2CC(c3ccccc3)CC2=O)c1OC (stereo not given) — lower, 0.13%
- COc1ccccc1/C=N/NC(=O)c1cccc(NC(=O)c2ccccc2Cl)c1 — higher, 6.04%
- CCC(O)(CC)C(=O)N/N=C/c1cc(Br)cc(Br)c1O — higher, 30.1%
- COc1cc(/C=N/NC(=O)c2cccc(NC(=O)c3ccccc3Cl)c2)ccc1O — higher, 21.6%
- O=C(O)c1ccccc1N/N=C/c1cc(Br)cc(Br)c1O — higher, 17.7%
- CCNC(=O)COc1ccc(/C=N/NC(=O)c2cccnc2)cc1OC — lower, 3.71%
- COc1cc(/C=N/NC(=O)c2cccnc2)ccc1OCC(=O)Nc1c(C)cc(C)cc1C — higher, 5.36%
- COc1cccc(/C=N/NC(=O)CN2CC(c3ccccc3)CC2=O)c1O (stereo not given) — higher, 5.93%
- O=c1[nH]c(Cc2ccccc2Cl)nc2ccccc12 — lower, -2.4%
- CCc1c(C)[nH]n(-c2nc(-c3ccccc3)cs2)c1=O — lower, -3.51%
- C=CCn1c(=O)c2ccccc2n2c(SCc3nnc(-c4ccccc4Br)o3)nnc12 — lower, 2.98%
- Cc1ccc(NC(=O)c2cc(-c3ccco3)on2)cc1C — lower, 3.16%
- CC12COC3(C(=O)NCCc4ccccc4)CC1CCC32C (stereo not given) — lower, 3.11%
- CCCNS(=O)(=O)c1ccc(OCC(=O)NCCC2=CCCCC2)cc1 — higher, 7.1%
- Cc1ccc(S(=O)(=O)CCc2nnc(NC(=O)c3cccs3)s2)cc1 — lower, -1.23%
- O=C(CNC(=O)c1ccncc1)N/N=C/c1ccc(Br)cc1 — higher, 7.31%
- O=C(CNC(=O)c1ccccc1Br)N/N=C/c1ccc(O)cc1 — lower, -0.27%
- O=C(CNC(=O)c1ccccc1Br)N/N=C/c1ccccc1O — lower, -1.99%
- Cc1ccc(/C=N/NC(=O)C(c2ccncc2)N2CCOCC2)cc1 (stereo not given) — lower, 2.18%
- O=C(CNC(=O)c1ccncc1)N/N=C/c1ccc(O)cc1O — lower, 3.55%
- O=C(N/N=C/c1cc(Cl)ccc1O)c1ccc(Br)cc1 — higher, 22.2%
- COc1ccc(Br)cc1/C=N/NC(=O)C(c1ccncc1)N1CCOCC1 (stereo not given) — lower, -2.26%
- O=C(N/N=C/c1cc(Cl)cc(Cl)c1O)c1ccncc1 — higher, 29.6%
- CC(=O)c1cc(CN2C(=O)CCC2=O)cs1 — lower, -1.15%
- O=C(CSc1nc2ccccc2s1)NCCOc1ccc(Cl)cc1 — lower, -0.05%
- COCc1c(C(=O)OC)nnn1-c1ccccc1 — lower, -5.18%
- CCCc1c(O)nc(SCCN(CC)CC)n(C(=O)c2ccccc2)c1=O — higher, 6.49%
- CC(=O)c1ccc(N2CCN(C(=S)NCCCN(C)C)CC2)cc1 — higher, 6.58%
- O=C(N1CCOCC1)N1CCC(NC(=O)C23CC4CC(CC(C4)C2)C3)CC1 — lower, -1.68%
- O=C(COC(=O)/C=C/c1ccc(S(=O)(=O)N2CCOCC2)cc1)NCc1ccccc1 — higher, 7.02%
- COc1cccc(-c2nnc(SCC3CNC(=O)O3)n2-c2ccc(Cl)cc2)c1 (stereo not given) — lower, 3.85%
- Cc1cccc(OCC(=O)Nc2cc(S(=O)(=O)N3CCCCC3)ccc2N2CCN(C)CC2)c1 — higher, 5.64%
- Cc1cnc(C(=O)Nc2nc(-c3ccccc3)cs2)cn1 — higher, 7.19%
- O=C(N/N=C/c1cc([N+](=O)[O-])ccc1O)c1ccncc1 — higher, 18.8%
- O=C(N/N=C/c1cc(Br)cc(Br)c1O)c1ccncc1 — higher, 36.7%
- CN(C)/C=C(\C=O)c1onc(-c2ccccc2Cl)c1C#N — higher, 6.68%
- CN(CC(=O)Nc1ccccc1C(=O)N1CCCC1)S(=O)(=O)c1ccc(Br)cc1 — lower, -0.21%
- CC(C)C1NC2(C(=O)c3ccccc3C2=O)C2C(=O)N(c3ccc(F)cc3)C(=O)C12 (stereo not given) — lower, 0.46%
- COc1cc(/C=C2\SC(=N)N(c3ccc4c(c3)OCO4)C2=O)cc(OC)c1O — lower, 5.15%
- Cc1cccc(NC(=O)CN2C(=O)S/C(=C\c3ccc(-c4cccc(C(=O)O)c4C)o3)C2=O)c1 — lower, 2.36%
- N=C1S/C(=C\c2ccco2)C(=O)N1c1ccc2c(c1)OCO2 — higher, 10%
- Cc1ccccc1NC(=O)CN1C(=O)S/C(=C\c2ccc(-c3cccc(C(=O)O)c3C)o2)C1=O — lower, -2.06%
- Cc1ccc(NC(=O)CN2C(=O)S/C(=C\c3ccc(-c4cccc(C(=O)O)c4C)o3)C2=O)cc1C — higher, 8.24%
- Cc1ccc(NC(=O)CN2C(=O)S/C(=C\c3ccc(-c4cccc(C(=O)O)c4C)o3)C2=O)cc1 — lower, 0.51%
- COc1ccc(-c2nnc(SCC(=O)Nc3cc(F)ccc3C)o2)cc1 — lower, -0.41%
- CCOc1ccc(N2C(=O)C(=O)/C(=C(/O)c3ccccc3)C2c2ccccc2[N+](=O)[O-])cc1 (stereo not given) — higher, 5.86%
- Cc1ccc(C(=O)Nc2c(-c3cccs3)c(=O)c3ccccc3n2C)cc1 — higher, 5.78%
- NNC(=O)Cn1nc2n(c1=O)-c1ccccc1SC2 — lower, -0.09%
- Cc1nnc(-n2ncc(C#N)c2N)c2nn(-c3cccc(Cl)c3)c(C)c12 — lower, 0.94%
